Screening data (PubChem)
tim23-1 inh = growth inhibitors of tim23-1 mutant yeast; S. cerevisiae tim23-1 growth, BacTiter-Glo luminescence, 24 h; inhibition, % at 20 µM; hit rate 1.3% among 330,000; AID 463212;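 active means growth inhibition of the mutant yeast at or above 50%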;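 further: temperature-sensitive mutant grown at 25 °C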
ATG4B inh = inhibitors of human ATG4B cysteine protease; Q9Y4P1; ATG4B cleavage of LC3-PLA2, NBD-HPC fluorescence, 1 h; inhibition, % at 8.33 µM; hit rate 0.51% among 340,000; AID 504462; in the data active means inhibition above about 40%
Target sequence (Q9Y4P1 whole entry, looked up): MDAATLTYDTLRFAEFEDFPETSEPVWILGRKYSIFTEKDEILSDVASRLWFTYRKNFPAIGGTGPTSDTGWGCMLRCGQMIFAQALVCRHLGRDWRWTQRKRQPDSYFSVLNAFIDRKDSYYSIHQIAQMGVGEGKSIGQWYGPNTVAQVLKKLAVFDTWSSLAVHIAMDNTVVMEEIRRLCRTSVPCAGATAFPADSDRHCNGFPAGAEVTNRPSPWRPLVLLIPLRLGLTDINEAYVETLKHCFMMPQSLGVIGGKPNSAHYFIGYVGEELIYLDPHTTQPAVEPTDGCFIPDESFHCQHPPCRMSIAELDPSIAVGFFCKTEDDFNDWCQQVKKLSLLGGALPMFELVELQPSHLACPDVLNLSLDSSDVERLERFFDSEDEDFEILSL
tim10-1 inh = tim10-1 yeast growth inhibition. AID 463190. inhibition, % at 20 µM. hit rate 2.2% among 330,000. S. cerevisiae tim10-1 ts strain growth, BacTiter-Glo, 24 h;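 active means inhibition of at least 40%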;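 further: mutant grown at 25 °C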
TIM10 inh = inhibits growth of TIM10 yeast strain | S. cerevisiae TIM10 strain growth, BacTiter-Glo luminescence, 24 h | inhibition, % at 10 µM | hit rate 1.4% among 330,000 | AID 463195;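 active means inhibition of 40% or more at the single tested concentration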;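 further: wild-type TIM10 isogenic control strain grown at permissive 25 °C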
SKKanGAS inh = inhibitors of SKKanGAS S. pyogenes growth in kanamycin (SK-promoter or general growth effect). BacTiter-Glo, 6 h. inhibition, % at 7.5 µM. hit rate 1.3% among 300,000. AID 1662;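 active means mean replicate score, as percent of positive control median, at least 50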;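 further: strain carries kanamycin resistance gene driven by streptokinase promoter and grows in 40 µg/ml kanamycin; loss of luminescence reflects streptokinase promoter inhibition or plain growth inhibition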
PfHsp90 set2 = growth inhibition of yeast expressing Plasmodium Hsp90 | S. cerevisiae expressing PfHsp90, BacTiter-Glo ATP, 48 h; yeast lacking PDR1 and PDR3 efflux regulators | inhibition, % at 9.4 µM | hit rate 0.32% among 310,000;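 active means every replicate shows inhibition above about 80%, whatever the replicate mean, limit read from the data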
tim10 confirm = confirmation of TIM10 yeast growth inhibitors | shares compounds with TIM10 inh | S. cerevisiae tim10 strain growth, BacTiter-Glo luminescence, 24 h | inhibition, % at 10 µM | hit rate 63% among 4,600;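 active means inhibition of yeast growth at or above a set limit in either of two replicates at 10 µM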; further: this counterscreen used the strain with wild-type TIM10
tim23-1 confirm = confirmation of tim23-1 mutant yeast growth inhibitors; shares compounds with tim23-1 inh; S. cerevisiae tim23-1 growth, BacTiter-Glo luminescence, 24 h; inhibition, % at 20 µM; hit rate 83% among 4,400; AID 463218;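 active means inhibition above about 39% in either of two replicate wells at 20 µM, limit read from the data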;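 further: temperature-sensitive tim23-1 mutant grown at 25 °C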
ATG4B conf = confirmation of human ATG4B inhibitors | shares compounds with ATG4B inh | hit rate 92% among 320 | AID 504757 | ATG4B protease fluorescent substrate cleavage assay | inhibition, % at 8.33 µM; in the data active means inhibition above about 39%
PLA2 counter = PLA2 (human) inhibition in ATG4B counter-screen | shares compounds with ATG4B inh | purified PLA2, NBD-C6-HPC fluorescence, 45 min | inhibition, % at 8.33 µM | hit rate 66% among 1,600 | AID 588402; in the data active means inhibition above about 50%
Target sequence (P04054 whole entry, looked up): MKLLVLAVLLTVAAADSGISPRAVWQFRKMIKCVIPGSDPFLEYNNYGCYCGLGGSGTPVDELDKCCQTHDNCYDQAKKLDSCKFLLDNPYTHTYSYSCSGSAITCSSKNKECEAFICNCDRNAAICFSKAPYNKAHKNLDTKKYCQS
Of the large screens only hits and unclear results are named; the others gave an inactive call (follow-up assays come after a bar, where shown). Rows were chosen to be rich in hits. Some 4.7% of all compounds tested hit in one or more screens of this group.

CCOc1nc(-c2ccncc2)nc2ccccc12	tim23-1 inh 57, TIM10 inh 58 | tim10 confirm 44 | tim23-1 confirm 54
O=C(CNCCC1=CCCCC1)Nc1ccccc1N1CCCCC1	ATG4B inh 49, TIM10 inh 40 | tim10 confirm inactive | PLA2 counter 53
Cc1cc(C)c(C(=O)Cn2nc(C(=O)O)c3ccccc3c2=O)cc1C	none
CCn1c(/C=C/c2ccc(O)cc2)nc2ccccc2c1=O	none
Cc1ccc(NC(=O)c2ccccc2)cc1C	tim23-1 inh 58.6, TIM10 inh 46.1 (no result: SKKanGAS inh) | tim10 confirm inactive | tim23-1 confirm 64.5
O=S(=O)(c1ccc2ccccc2c1)N1CCN(c2ccc(O)cc2)CC1	tim23-1 inh 57.8, TIM10 inh 44.0 (no result: SKKanGAS inh) | tim10 confirm 44.0 | tim23-1 confirm 48.0
NS(=O)(=O)c1ccc(NS(=O)(=O)c2ccc3c(c2)OCCO3)cc1	none
Nc1ccc(-c2nc3ncccc3o2)c(O)c1	tim23-1 inh 58, TIM10 inh 50 | tim10 confirm 43 | tim23-1 confirm 65
Cc1ccc(N(CC(=O)Nc2ccc(F)c(Cl)c2)S(=O)(=O)c2c(C)noc2C)cc1	ATG4B inh 41, TIM10 inh 64 | tim10 confirm 61 | PLA2 counter 61
CCN(CC)c1ccc(/C=N/NC(=O)c2ccco2)c(O)c1	tim23-1 inh 75.1, TIM10 inh 53.6 (no result: SKKanGAS inh) | tim10 confirm 61.3 | tim23-1 confirm 77.1
CCN(CC)CCNC(=O)c1ccc2c(c1NCCO)C(=O)c1ccccc1C2=O	tim23-1 inh 69.7, TIM10 inh 43.5, SKKanGAS inh 50.9 (no result: PfHsp90 set2) | tim10 confirm 48.5 | tim23-1 confirm 60.0
Nc1ncnc2c1ncn2[C@@H]1O[C@H](COS(=O)(=O)O)[C@@H](O)[C@H]1O	none (no result: SKKanGAS inh)
COc1ccc(NC(=O)COC(=O)c2ccc3c(c2)OCCO3)cc1OC	none (no result: SKKanGAS inh, PfHsp90 set2)
Oc1c(C=Nc2ccccc2)sc2ccccc12	tim23-1 inh 66, TIM10 inh 40 | tim10 confirm 45 | tim23-1 confirm 62
Cc1nn(-c2ccccn2)c2nc(-c3cccs3)cc(C(=O)NCc3ccco3)c12	none
CCCCCCCCC1=NCCc2c1[nH]c1ccccc21	tim23-1 inh 57, TIM10 inh 45 | tim10 confirm inactive | tim23-1 confirm 43
Cc1cc(C2CCCCC2)n(O)c(=O)c1	tim23-1 inh 65.8, TIM10 inh 59.1, PfHsp90 set2 109.3 (no result: SKKanGAS inh) | tim10 confirm 62.0 | tim23-1 confirm 52.5
Cc1nnsc1-c1c(C(=O)O)c(C)nn1-c1ccc(OC(F)(F)F)cc1	none
Cc1cccc(C(=O)Nc2nnc(C3=COCCO3)o2)c1	none
O=C(/C=C/c1ccccc1O)c1ccc(Cl)cc1	tim23-1 inh 56, ATG4B inh 69, TIM10 inh 42 | tim10 confirm 39 | tim23-1 confirm 58 | PLA2 counter 88
CC(=O)Nc1ccc(Sc2ncnc3scc(-c4ccccc4)c23)cc1	none
CC1(c2ccccc2)ON(c2ccccc2C(F)(F)F)C1=O (stereo unspecified)	tim23-1 inh 62, TIM10 inh 54 (no result: ATG4B inh, SKKanGAS inh, PfHsp90 set2) | tim10 confirm 65 | tim23-1 confirm inactive
CC(C)CC(=O)NC(=S)NNC(=O)c1ccc([N+](=O)[O-])cc1	none
Oc1cccc(Nc2nc(-c3ccccc3)nc3ccccc23)c1	tim23-1 inh 82, TIM10 inh 59 | tim10 confirm 56 | tim23-1 confirm 54
CCN(CC)c1ccc(/C=N/NC(=S)NCc2ccccc2)c(O)c1	ATG4B inh 49, TIM10 inh 41, SKKanGAS inh 64 | tim10 confirm inactive | PLA2 counter inactive
Oc1c(C(c2ccccn2)N2CCCCC2)cc(Cl)c2cccnc12 (stereo unspecified)	tim23-1 inh 52.9, SKKanGAS inh 54.2 | tim23-1 confirm 64.0
CC(=O)NC(c1ccccc1)c1cc(Cl)c2cccnc2c1O (stereo unspecified)	tim23-1 inh 55.5, SKKanGAS inh 79.0, PfHsp90 set2 106.5 | tim23-1 confirm 67.0
c1ccc2c(c1)ncn2CCC1CCCCC1	tim23-1 inh 53, TIM10 inh 42 | tim10 confirm 35 | tim23-1 confirm inactive
CCOC(=O)CNS(=O)(=O)c1cc(-c2nnc(Nc3ccc4c(c3)OCO4)c3ccccc23)ccc1C	none
CCC(=O)NC(=S)Nc1cccc(Cl)c1N1CCCCC1	ATG4B inh 42, TIM10 inh 47 | tim10 confirm 38 | ATG4B conf 61 | PLA2 counter inactive
CCO/C(C)=N/n1c2nc3ccccc3nc2c2c(=O)n(CC(C)C)c(C)nc21	none
CCCCN(CC)CCNC(=O)c1cc2c(C)nc3ccccc3c2o1	none
COc1ccc(-c2nnc(SCc3ccccc3F)o2)cc1OC	none
CC1CCCC(C)N1C(=O)COC(=O)CCC1CCCC1 (stereo unspecified)	none
CC(C)(C)Nc1nc(Cl)nc(Nc2ccccc2)n1	none
COc1cc(/C=N/NC(=O)CNC(=O)c2ccncc2)ccc1O	none
O=c1oc(-c2ccccc2)nc2sc3c(c12)CCC3	ATG4B inh 56, TIM10 inh 42 | tim10 confirm inactive | ATG4B conf 72 | PLA2 counter inactive
CCN1C(=O)/C(=C/c2cnn(CC)c2C)SC1=S	none
CC(C)(C)C(=O)CSc1ncnc2sc3c(c12)CCC3	none (no result: ATG4B inh) | PLA2 counter inactive
O/N=C/c1ccccc1OCc1ccc(Cl)cc1	tim23-1 inh 52, TIM10 inh 42 | tim10 confirm inactive | tim23-1 confirm 59
O=C(O)c1cccc2c1-c1ccc([N+](=O)[O-])cc1C2=O	none (no result: tim23-1 inh, tim10-1 inh, TIM10 inh, SKKanGAS inh)
O=C(N/N=C/C(Br)=C\c1ccccc1)c1cccs1	tim23-1 inh 70.9, TIM10 inh 44.0 (no result: PfHsp90 set2) | tim10 confirm 39.8 | tim23-1 confirm 69.3
Fc1ccc(NC(=S)NC2CC3CCCC(C2)N3Cc2cccs2)cc1 (stereo unspecified)	none
Cc1ccc(C(=O)N2Cc3ccccc3CC2C(=O)O)cc1 (stereo unspecified)	none
C/C(=N\NC(=S)NCCc1ccccc1)c1cccs1	tim23-1 inh 51, TIM10 inh 41 | tim10 confirm inactive | tim23-1 confirm 46
Nc1nonc1C(=O)NCCN=Cc1cc(Cc2ccccc2)cc(Br)c1O	ATG4B inh 86, TIM10 inh 51, SKKanGAS inh 52, PfHsp90 set2 123 | tim10 confirm 67 | PLA2 counter 72
COc1ccc(-c2noc(C3CCCN(S(=O)(=O)c4ccc(C)c(Cl)c4)C3)n2)cc1OC (stereo unspecified)	none
CC(C)c1ccc2c(c1)C1(NN=C(c3ccccc3)S1)C(=O)N2 (stereo unspecified)	tim23-1 inh 50, TIM10 inh 51, SKKanGAS inh 99 | tim10 confirm 40 | tim23-1 confirm 54
Cc1ccc(C(=O)N/N=C/c2ccc(-c3ccc(Br)cc3[N+](=O)[O-])o2)o1	tim23-1 inh 50 | tim23-1 confirm 67
O=[N+]([O-])c1cc(Br)c(Nc2ccccc2)c([N+](=O)[O-])c1	tim23-1 inh 54, PfHsp90 set2 120 | tim23-1 confirm inactive
c1ccc(-c2ncc(-c3ccn[nH]3)s2)cc1	tim23-1 inh 56, TIM10 inh 49 | tim10 confirm inactive | tim23-1 confirm 68
Cc1ccc2nc(SCC(=O)NCc3ccc(S(N)(=O)=O)cc3)[nH]c2c1	none
S=c1[nH]nc2n1CCCN2	none
COc1ccc2c(OC)cc(-c3ccccc3)nc2c1	none
